# Test results: PubChem BioAssay AID624262 (National Center for Advancing Translational Sciences (NCATS), 2012)
# The list shows a part of the results. Results filed as inconclusive are left out. A number with no mark means an inactive call. The call rests on the fitted dose curve; in most records, active means well fitted curve in the direction sought with a large enough effect; inconclusive means small, poorly fitted or top-dose-only effect, or another doubt; inactive means no such curve, though single readings can be large or run the other way.
# Test: qHTS for Inhibitors of Glutaminase (GLS): Hit Confirmation in HRP Counterscreen
# Conditions: HRP/glutamate oxidase coupled Amplex Red fluorescence counterscreen; series mostly up to 46.1 µM; activity change, negative = inhibition: at the top concentration
# Excerpt: Glutaminase (GLS) catalyzes the hydrolysis of glutamine into glutamate and ammonia. It plays a critical role in glutaminolysis, which is an important energy source for proliferating cells. It was shown that c-Myc, an oncogenic transcription factor known to regulate microRNAs and to stimulate cell proliferation, increases glutamine metabolism by stimulating the expression of GLS via direct suppression of miR23a and miR23b. […] GLS is also thought to play a pathogenic role on HAD using a human HIV-1 infected macrophage system. […] GLS inhibition limits glutamate release and provides neuroprotection against HIV-1 infected macrophages. […] The overall goal of this project is to identify small molecule inhibitors of GLS through quantitative high throughput screening (qHTS) of the MLSMR. A validated potent and selective inhibitor can be used as a tool molecule to further study the pharmacology of its target as well as explore its potential therapeutic application in cancer and inflammatory neurological disorders, such as HIV1-associated dementia (HAD) and multiple sclerosis. […]
# 3 uL of buffer are dispensed into black 1536-well plates and then 23 nL of compounds are transferred into the wells using a pin tool. […] The plate is quickly centrifuged before an initial read on the ViewLux is obtained. After a 30 min incubation at RT the plate is once again read on the ViewLux.
row,Structure (SMILES),"activity change, negative = inhibition [%]"
1,CCN1C(=O)c2cccc3c(S(=O)(=O)Nc4ccccc4O)ccc1c23,-2.22
2,COc1cc(OC)c(S(=O)(=O)Nc2ccccc2C(=O)O)cc1S(=O)(=O)Nc1ccccc1C(=O)O,-3.19
